Bioassay records deposited in PubChem BioAssay by National Center for Advancing Translational Sciences (NCATS).
A selection: hits, their analogues and other compounds. The true share with any hit is near 2.3%.
DNA Pol III inh – blocks replication by bacterial DNA polymerase III holoenzyme; reconstituted DNA polymerase III holoenzyme replication, biochemical; Potency, µM (highest dose often 57.1 µM); 71,000 compounds, 0.25% hits
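Reconstituted *E. coli* holoenzyme (0.35 nM Pol III, 1 nM beta, 154 nM SSB, 2 nM primase) was preincubated with compound for 15 min at RT. Synthesis on 1.4 nM ssM13Gori ran 35 min, then was stopped with PicoGreen/EDTA and read as dsDNA fluorescence.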
Tau filament bind – binders of human tau filaments; 71,000 compounds, 2% hits; recombinant tau filaments, thioflavin S fluorescence, 15 h; filaments grown with octadecylsulfate alongside compound; Potency, µM (doses to about 57.1 µM); AID 596; P10636;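 further: actives lower thioflavin S fluorescence by blocking filaments or displacing dye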
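Recombinant tau protein (human, 1 uM final) plus 30 uM ODS in HEPES pH 7.4 with NaCl, DTT and thioflavine S. Compound present from the start; fluorescence at 510 nm after 15 h, 37 C.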
BRCT PPI red – BRCT-phosphoprotein interaction inhibition (red fluorophore). P38398. BRCT-phosphopeptide binding, red fluorescence polarization. Potency, µM (top dose mostly 76.9 µM), most hits filed as inhibitors. 75,000 compounds, 0.03% hits
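Rhodamine-labelled pBACH1 10-mer (100 nM) bound to BRCT domain (100 nM) at pH 7.3; compounds incubated 12 min room temperature, polarization read. Free peptide defines full inhibition; unlabelled decapeptide titrated as control.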
TsaE inh – inhibitors of E. coli YjeE (TsaE). P0AF67. AID 605. Potency, µM. 71,000 compounds, 0.05% hits. purified YjeE enzyme, qHTS inhibition assay
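Fluorescence polarization of a BODIPY Texas Red–ADP probe (2 uM) bound to purified YjeE (10 uM) was read after 15 min room-temperature incubation with compounds. Loss of polarization marks inhibitors; ADP serves as titrated control.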
Hsp90 Hop PPI – changes Hsp90-Hop TPR2A binding signal, up or down. AlphaScreen TPR2A-His6 binding biotin-Hsp90 C-terminal peptide. AID 595. Potency, µM (highest dose often 57 µM). 71,000 compounds, 0.44% hits; active means well fitted curve in either direction with a large enough effect; inconclusive means small, poorly fitted or top-dose-only effect, or another doubt
BRCT inh green – blocks human BRCA1 BRCT binding to phosphopeptide, green readout | BRCA1 BRCT-phosphopeptide binding, green fluorescence polarization | 75,000 compounds, 0.05% hits | P38398 | Potency, µM (titrated, usually from 76.9 µM), most hits filed as inhibitors
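Compounds were incubated for 12 min at room temperature with a complex of 100 nM fluorescein-tagged pBACH1 decapeptide and 250 nM His-tagged BRCT protein. Buffer was phosphate pH 7.3 with EDTA, DTT and Tween 20. Disruption of binding lowers the polarization signal.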
Each line names hits and unclear results; the compound was inactive in the other large screens; ! = not confirmed by another sample. Unless noted, the call rests on the fitted dose curve; in most records, active means well fitted curve in the direction sought with a large enough effect; inconclusive means small, poorly fitted or top-dose-only effect, or another doubt; inactive means no such curve, though single readings can be large; an effect the other way counts as inactive or inconclusive.

Oc1cc(CN2COc3ccccc32)c(O)cc1CNC1CCCCC1	none
Cc1ccccc1-c1ccc2ncnc(-n3ccnc3)c2c1	none
CC(C)c1cccc2nc3c(c([Si](C)(C)C)c12)Cn1c-3cccc1=O	Tau filament bind 31.6µM, Hsp90 Hop PPI inconclusive
Cc1cc(O)ccc1Nc1nc2ccccc2nc1Nc1ccc(O)cc1C	Tau filament bind 7.94µM
COc1ccc(/C=C/N(CCc2ccc(OC)c(OC)c2)C(=O)c2ccccn2)cc1	none (no result: DNA Pol III inh, Tau filament bind, TsaE inh, Hsp90 Hop PPI)
COc1ccc(OC)c(NS(=O)(=O)Cc2ccccc2)c1	Tau filament bind 15.8µM
CN1CCN(c2ncc3nc(-c4ccc(Cl)cc4)c(=O)n(CCC#N)c3n2)CC1	Tau filament bind 3.2µM
Cc1cc(C)nc(Nc2ccc(N3CCOCC3)cc2)n1	Tau filament bind inconclusive, Hsp90 Hop PPI inconclusive
CN(C)c1ccc(NC(=O)CCCc2ccccc2)cc1	Tau filament bind 20µM
COc1ccc(CNc2nc(-c3cccnc3)nc3ccccc23)c(OC)c1	none
COCCn1c(=O)c(-c2cccc(C#N)c2)nc2cnc(OC)nc21	none
O=C1c2cccc(O)c2C(=O)c2c(O[C@@H]3O[C@H](CO)[C@@H](O)[C@H](O)[C@@H]3O)cccc21	none
Cc1c(N=C/C=C2\N(C)c3ccccc3C2(C)C)c(=O)n(-c2ccccc2)n1C	Tau filament bind 1µM
CCOC(=O)C(C)Sc1nc(-c2ccco2)cc(C(F)(F)F)c1C#N (stereo not drawn)	Tau filament bind 20µM, Hsp90 Hop PPI inconclusive
CN=CC1=C(O)c2ccccc2C1=O	none
Cn1c(=O)c2c(nc(N/N=C\c3ccccc3C(=O)O)n2C)n(C)c1=O	none
Cc1cc2cc(CNC(=O)c3cc4ccccc4o3)ccc2n1C	Tau filament bind 16µM, Hsp90 Hop PPI inconclusive
Cn1cccc1C(=O)N1CCC2(CC1)CCN(c1ccccc1)CC2	none
N#Cc1c(/N=C/c2ccco2)sc2c1CCC2	Tau filament bind 15.8µM
COc1cc(CNc2ccc3[nH]c(=O)[nH]c3c2)cc(Cl)c1OCC(=O)NC(C)(C)C	Tau filament bind 10µM
O=C(C[n+]1ccc2ccccc2c1)c1ccc2ccc3ccccc3c2c1	Tau filament bind 2µM
C[C@H](NC(=O)/C(C#N)=C/c1ccc(O)c(O)c1)c1ccccc1	Tau filament bind inconclusive, Hsp90 Hop PPI 7.94µM!
O=S(=O)(NCCCCCCc1ccccc1)c1cccc2c(Cl)cccc12	Tau filament bind inconclusive, Hsp90 Hop PPI 40µM
CC(C)C(=O)N(Cc1cc2ccccc2[nH]c1=O)C(C)C	none
Cn1c(=O)c2c(nc(C(=N)SCC(=O)O)n2C)n(C)c1=O	none
Oc1c(CN2CCN(c3ccccn3)CC2)cc(Cl)c2cccnc12	Hsp90 Hop PPI 7.9µM
COC(=O)c1ccc(C(NC(=O)OCc2ccccc2)/C(=C/[C@@H](C)C(=O)NCc2ccc(OC)c(O)c2)c2cccnc2)cc1 (stereo partly drawn)	none
CC(=O)c1c(N2CCN(c3cccc(Cl)c3)CC2)nc(=S)n(-c2ccccc2)c1C	none
O=C1c2ccccc2C(=O)c2c(NC3CCCCC3)ccc(Nc3ccc(S(=O)(=O)O)cc3)c21	Tau filament bind 3.16µM, TsaE inh 12.6µM, Hsp90 Hop PPI 3.98µM
CCOCCCn1c(=N)c(C(N)=S)cc2c(=O)n3cccc(C)c3nc21	DNA Pol III inh 25µM
CCOC(=O)COc1cccc2c(=O)n(CC(=O)NCc3ccc4c(c3)OCO4)ccc12	none
O=C(Nc1cnn(Cc2ccccc2)c1)c1cc2nc(-c3ccco3)cc(C(F)(F)F)n2n1	none
Nc1ccc(-c2ccc(Nc3cc(S(=O)(=O)O)c(N)c4c3C(=O)c3ccccc3C4=O)cc2)c(S(=O)(=O)O)c1	none
O=C1Nc2ccc(I)cc2/C1=C/c1cc(Br)c(O)c(Br)c1	Tau filament bind 1µM, BRCT PPI red inconclusive, TsaE inh inconclusive, Hsp90 Hop PPI inconclusive
CCCN(CCC)C[C@@H]1CCCCN1CCNC(=O)N1c2ccccc2C(=O)Nc2cccnc21	Tau filament bind 39.8µM
COc1ccc(N2CCN(c3nc(=S)n(-c4ccccc4)c(C)c3C(C)=O)CC2)cc1	Tau filament bind 5µM
O=c1cc(-c2cccc(O)c2)oc2c(O)c(O)ccc12	DNA Pol III inh inconclusive, Tau filament bind inconclusive
Oc1c(CN2CCCCC2)cc(COCc2ccccc2)c2cccnc12	Hsp90 Hop PPI 2.5µM
COCCn1c(=O)c(-c2cn(C)c3ccccc23)nc2cnc(OCc3ccccc3)nc21	none
O=C(NCCCn1ccnc1)C(F)(F)C(F)(F)C(=O)NCCCn1ccnc1	Hsp90 Hop PPI 25.1µM
COc1cccc2c1NC(C(=O)O)C1CC=CC21 (stereo not drawn)	DNA Pol III inh 25.1µM, TsaE inh inconclusive
Cc1conc1NC(c1cccs1)c1ccc2cccnc2c1O (stereo not drawn)	Tau filament bind 13µM, Hsp90 Hop PPI 25µM
COc1ccc(NC(=O)c2cnn3c(C(F)(F)F)cc(-c4ccco4)nc23)cc1OC	DNA Pol III inh 1µM, Tau filament bind 0.4µM
CCOC(=O)c1c(C)c(C(=O)Nc2ccc(N(C)C)cc2)c(C)n1CC	Tau filament bind 15.8µM
COc1cccc([C@@H]2Oc3ccc(OC)cc3/C(=N/OC[C@@H](C)[C@H](OCc3ccccc3)C(C)C)[C@@H]2O)c1	none (no result: DNA Pol III inh, Tau filament bind, TsaE inh, Hsp90 Hop PPI)
Cc1ccc(N=Cc2cccc(O)c2O)c(C)c1	none (no result: DNA Pol III inh, Tau filament bind, TsaE inh, Hsp90 Hop PPI)
Cc1cc(N2CCOCC2)c2c(N)c(C)cc(C)c2n1	Tau filament bind 15.8µM
COc1ccccc1N1CCN(Cc2cc(Br)c(O)c3ncccc23)CC1	none
Cc1ccc2nsnc2c1S(=O)(=O)NCc1cccnc1	none
CCCCCCCCC1CO1 (stereo not drawn)	none
Cc1cc(C)nc(Nc2ccc(N3CCCC3)cc2)n1	Tau filament bind 15.8µM, Hsp90 Hop PPI inconclusive
Cc1ccc(C(=O)Nc2ccc(S(=O)(=O)O)c3cc(S(=O)(=O)O)cc(S(=O)(=O)O)c23)cc1NC(=O)c1cccc(NC(=O)Nc2cccc(C(=O)Nc3cc(C(=O)Nc4ccc(S(=O)(=O)O)c5cc(S(=O)(=O)O)cc(S(=O)(=O)O)c45)ccc3C)c2)c1	DNA Pol III inh 32µM, Tau filament bind inconclusive, Hsp90 Hop PPI inconclusive
CCN1C=C(Cc2cccs2)C2=C(C1)C(c1cccs1)C(C#N)=C(N)O2 (stereo not drawn)	Tau filament bind 3.98µM
CCN(CC)c1ccc(NC(=O)c2cccc(C)c2OC)c(C)c1	Tau filament bind 25.1µM
CCCc1cc2c(n1CCc1ccc(Cl)cc1)C(C)C1CN(C(=O)c3ccccc3)C(C)(C(=O)OC)C21 (stereo not drawn)	none
CO/N=C1/c2cc(OC)ccc2O[C@@H](c2cccc(OC)c2)[C@H]1O	none (no result: DNA Pol III inh, Tau filament bind, TsaE inh, Hsp90 Hop PPI)
Oc1ccc(CNc2ccccc2F)c2cccnc12	Hsp90 Hop PPI 5µM
Cc1ccc(OCCCC(=O)Nc2ccc(N3CCOCC3)cc2)c(C)c1	Tau filament bind inconclusive
O=C(NCCN1CCCCC1)c1ccc(Cc2nc3ccccc3[nH]2)cc1	none (no result: DNA Pol III inh, Tau filament bind, TsaE inh, Hsp90 Hop PPI)
CCc1c2c(nc3c(C(C)C)cccc13)-c1cccc(=O)n1C2	Hsp90 Hop PPI inconclusive
CN1CCN(c2ccc(NC(=O)COc3ccccc3Cl)cc2)CC1	Tau filament bind 15.8µM
O=c1c(-c2ccc(Cl)cc2)nc2cnc(N3CCNCC3)nc2n1-c1ccccc1	Tau filament bind 3.2µM
COc1cccc(Cn2c(=O)cnc3cnc(Oc4ccccc4)nc32)c1	none
CCOc1ccc(NCc2nnc(SCC(=O)Nc3cc(C)on3)n2-c2ccccc2OC)cc1	none
Cn1cccc1C(=O)N1CCC2(CC1)CCN(c1ccc(-c3ccccc3)cc1)CC2	Tau filament bind 16µM
